Compound activity from PubChem BioAssay.
Sampled rows, rich in hits. Any-hit rate of the full collection: about 2.4%.
D2 PAM-1: Beta-Arrestin HTS for Positive Allosteric Modulators of the Human D2 Dopamine Receptor: Potentiators. D(2) dopamine receptor (Homo sapiens), P14416. DiscoveRx D2 beta-arrestin cells, luminescence, 90 min; 100% = 57 uM dopamine signal. potentiation, % (no concentration beside the values). hit rate 0.23% among 360,000. AID 624464, 2012; in the data active = potentiation above about 50%; inconclusive = mostly about 30% to 49%
Target sequence (P14416 whole entry, looked up): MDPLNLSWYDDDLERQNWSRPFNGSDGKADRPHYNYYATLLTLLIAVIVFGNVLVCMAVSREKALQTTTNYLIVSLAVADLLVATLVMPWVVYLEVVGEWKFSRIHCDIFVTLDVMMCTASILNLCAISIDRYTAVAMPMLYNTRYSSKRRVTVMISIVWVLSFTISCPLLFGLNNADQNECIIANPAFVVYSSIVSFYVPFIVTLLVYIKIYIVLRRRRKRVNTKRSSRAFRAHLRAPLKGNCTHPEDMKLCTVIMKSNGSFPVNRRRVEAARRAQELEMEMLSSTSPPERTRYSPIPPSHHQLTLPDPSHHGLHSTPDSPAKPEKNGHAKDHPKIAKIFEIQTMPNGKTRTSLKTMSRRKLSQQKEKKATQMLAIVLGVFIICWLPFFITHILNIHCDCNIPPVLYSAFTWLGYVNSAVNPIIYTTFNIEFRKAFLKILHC
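PathHunter D2 cells, attached overnight at 37 deg C, received compound in DMSO plus dopamine at EC20 (50 nM final) for 90 min at 37 deg C. Beta-arrestin recruitment was read as luminescence after 1 h with detection reagent at ambient temperature.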
D2 ag-1: HTS Assay for Allosteric Agonists of the Human D2 Dopamine Receptor: Primary Screen for Agonists; HEK293 T-REx D2 cells, calcium flux agonist mode; activation, % at 2 µM; hit rate 0.53% among 340,000; AID 485358, 2010;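 active = activation over 3 SD above normal in the single-dose calcium agonist read, cut at about 30% in these data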; note: 0% is about no effect
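Agonism scored from kinetic calcium signal (1 read/sec, 180 s) following compound pin transfer, after a 10 s baseline. Cells: HEK293 Trex line expressing inducible D2 receptor coupled to calcium, dye-loaded after overnight culture at 30 C.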
D2 antagonist: HTS Assay for Allosteric Antagonists of the Human D2 Dopamine Receptor: Primary Screen for Antagonists. HEK293 TREx D2 cells, calcium flux, dopamine EC80. inhibition, % at 10 µM. D(2) dopamine receptor (Homo sapiens), P14416. hit rate 2% among 340,000; in the data active = inhibition above about 30%; inactive = below that, where a call was filed; note: 0% is about no effect
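Antagonism is scored as inhibition of an EC80 dopamine-evoked calcium signal in a force-coupled, tetracycline-inducible HEK293 T-REx D2 line, with compound present 180 s before agonist.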
D2 ag-2: Beta-Arrestin HTS for Positive Allosteric Modulators of the Human D2 Dopamine Receptor: Agonists; D(2) dopamine receptor (Homo sapiens), P14416; hit rate 0.084% among 360,000; activation, % (no concentration beside the values); DiscoveRx PathHunter D2 beta-arrestin, luminescence, 90 min; 100% = 57 uM dopamine signal; in the data active = activation above about 40%; inconclusive = between about 15% and that limit
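DiscoveRx PathHunter D2 beta-arrestin cells (2,100/well) attached overnight, then compound-stimulated 90 min at 37 C in HBSS/10 mM HEPES/0.1% Tween-20 buffer; beta-galactosidase complementation read by luminescence after 1 h at ambient temperature. Dopamine 57 uM final (EC100) as control.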
D2 PAM-2: HTS Assay for Positive Allosteric Modulators of the Human D2 Dopamine Receptor: Primary Screen for Potentiators. D(2) dopamine receptor (Homo sapiens), P14416. HEK293 T-REx D2, calcium flux, EC20 dopamine potentiation. potentiation, % at 10 µM. hit rate 0.34% among 340,000;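 active = potentiation over 3 SD above the plate norm, cut at about 30% in these data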; note: 0% is about no effect
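Potentiation of an EC20 dopamine calcium response is measured in a force-coupled, tetracycline-inducible Hek293 Trex D2 line. Compound-only kinetic reads over 180 s flag agonists before dopamine addition.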
* = called active by the depositor; ? = inconclusive; . = no result shown.

SMILES	D2 PAM-1	D2 ag-1	D2 antagonist	D2 ag-2	D2 PAM-2
CCOC(=O)CN1CC23C=CC(O2)C(C(=O)NC2CCCCC2)C3C1=O (stereo not drawn)	2	0	-8	-4	4
Cc1ccc(NC(=O)C2CCC(CNS(=O)(=O)c3ccc4c(c3)CCCC(=O)N4)CC2)cc1F (stereo not drawn)	.	.	.	.	-1
Clc1ccc(-c2ccc(/C=N/Nc3nncc(-c4ccccc4)n3)o2)cc1	-7	0	-6	-3	-3
COc1ccccc1-c1noc(-c2ccc(NCCc3ccccc3)c([N+](=O)[O-])c2)n1	.	.	.	.	6
COc1ccc(NC(=O)C2CSC3c4ccccc4C(=O)N23)cc1 (stereo not drawn)	-9	-2	32*	-1	-3
O=C(c1cccs1)N1CCN=C1SCc1ccccc1F	-4	33*	-8	-1	-21
CCC(C)[C@H](NC(=O)NC1CCN(Cc2ccccc2)CC1)C(=O)OC (stereo partly drawn)	-21	0	57*	-3	-20
O=C(COC(=O)CCNS(=O)(=O)c1ccc(Cl)cc1)NCc1ccccc1	-10	.	.	-2	.
CN(C)CC/C=C1\c2cc(F)ccc2CSc2ccccc21	-52	0	37*	-4	-25
O=C1c2cccc3c(N4CCCCC4)ccc(c23)C(=O)N1c1ccccc1O	-8	36*	8	-3	-5
COc1cc(OC)cc(C(=O)NC(=S)Nc2ccc(NC(=O)c3ccco3)cc2)c1	12	2	-1	1	37*
Cc1ccccc1OCC(=O)N/N=C/c1cccc(Oc2ccc([N+](=O)[O-])cc2[N+](=O)[O-])c1	55*	0	-9	12	-4
CCOC(=O)c1ccc(NC(=O)c2ccc(CN3C(=O)CCn4nc(C)cc43)cc2)cc1	.	0	.	.	7
Cc1cc2c(cc1S(=O)(=O)N1CCN(c3cccc(C)c3C)CC1)OCC(=O)N2	1	1	50*	1	-3
COc1ccc(-n2c(C)cc(C(=O)Cn3nc(C(=O)O)c4ccccc4c3=O)c2C)cc1	-4	0	-4	3	-4
Nc1nc(Nc2ccccc2F)nc(N2CCCC2)c1[N+](=O)[O-]	0	0	-7	-2	7
COc1cc(C(=O)NNC(=O)C2CSC3(C)CCC(=O)N23)cc(OC)c1OC (stereo not drawn)	-1	-1	41*	-1	9
COc1cc(F)ccc1CN1CCC(C(=O)Nc2ccc(Oc3ccccc3)nc2)CC1	-17	1	40*	-8	-11
O=C(CN1CCSC1=O)N1CCN(S(=O)(=O)c2ccccc2)CC1	-4	0	37*	-2	-2
CS(=O)(=O)N1CCN(c2ccccc2NC(=O)c2ccc(Cl)cc2)CC1	18	0	-10	3	-5
COc1ccc(-n2c(-c3ccc(Br)cc3)n[nH]c2=S)cc1	-4	0	31*	-3	-8
Cn1c2ccccc2c2c(C(=O)N3CCN(c4ccccn4)CC3)cn(C3CCCC3)c(=O)c21	-22	-1	31*	0	29
COc1ccc(NC(=O)c2cc(S(=O)(=O)N3CCCC3)cn2C)cc1Cl	-2	0	38*	1	1
Cc1ccc(COC(=O)c2cccc(S(=O)(=O)N3CCCCCC3)c2)cc1	-14	1	43*	0	12
Cc1nn(CC(=O)Nc2ccc(Br)cc2F)c(=O)c2cccn12	2	0	47*	-4	-6
SMILES	D2 PAM-1	D2 ag-1	D2 antagonist	D2 ag-2	D2 PAM-2
Cc1ccc(N/C(N)=N/c2nc3c(c(=O)[nH]2)CCCC3)c(C)c1	-7	-1	-10	3	-1
Cc1ccccc1NC(=O)Cn1nc(C)n2cccc2c1=O	2	0	17	1	-6
CCCN(CCC)CCCNC(=O)C(NS(=O)(=O)c1ccc2c(c1)CCC(=O)N2)c1ccccc1 (stereo not drawn)	-9	2	45*	1	0
CC1(C)CC(=O)C(=Cc2cn(CCC#N)nc2-c2ccc(Cl)cc2)C(=O)C1	-1	3	7	0	5
COc1cccc(/C=C/c2nc3ccccc3c(=O)n2-c2ccc(C)c(C)c2)c1OC	.	.	.	.	13
O=C(NCc1ccccc1Cl)c1ccc2nc([C@@H]3O[C@H](CO)[C@H](O)[C@H](O)[C@H]3O)[nH]c2c1	-4	.	.	-5	.
CC(=O)[C@@]1(O)CC[C@H]2[C@@H]3CCC4=CC(=O)CC[C@]4(C)[C@H]3[C@@H](O)C[C@@]21C	9	-1	22	-5	-8
O=C(Nc1ccc(OC(F)(F)F)cc1)c1ccc2nc[nH]c2c1	13	1	62*	4	-9
CC[C@H]1c2[nH]c3ccccc3c2C[C@H]2C(=O)N(c3ccc(F)cc3)C(=O)N21	-29	2	2	-7	7
Cc1ccnn2cc3c(=O)n(C)c(=O)n(C)c3c12	.	-2	11	.	31*
CCS(=O)(=O)N1Cc2ccccc2CC1C(=O)Nc1cccc(OC)c1 (stereo not drawn)	-2	-1	34*	-2	0
COc1ccc(CNS(=O)(=O)c2ccc3c(c2)N(C(C)=O)CCO3)cc1	-21	1	-2	-2	-20
CC(C)C[C@H](NC(=O)c1[nH]cnc1C(=O)Nc1ccccc1F)C(=O)OC(C)(C)C	.	.	.	-3	.
COC(=O)c1ccc(NC(=O)CC2C(=O)N(c3ccc(F)cc3)C(=O)N2Cc2ccc(OC)cc2)cc1 (stereo not drawn)	.	9	.	.	-1
C#Cc1ccc(CN2CCN(CCCc3ccccc3)C(CCO)C2)cc1 (stereo not drawn)	-26	0	75*	1	-19
CCOC(=O)CC1=C(C(=O)OCC)C(c2cccnc2)C(C#N)=C(N)O1 (stereo not drawn)	-4	0	-1	-1	2
O=C(NCC1CCCO1)c1nnc(Cc2ccc(F)cc2)o1 (stereo not drawn)	-4	1	39*	-4	-3
CCC(C)(C)n1nnnc1C(c1ccccn1)N1CCCCC1 (stereo not drawn)	-7	0	52*	0	-6
CCOC(=O)C1CCCN(c2cc(C)nc3c(-c4ccccc4OC)c(C)nn23)C1 (stereo not drawn)	.	.	.	.	-10
Cc1ccc(CN2CCC(CNC(=O)c3cc4ccc5cccnc5c4[nH]3)CC2)cc1	.	0	.	.	1
COc1ccc(OCc2cccc(C(=O)O)c2)cc1	-9	1	35*	-1	3
OC(C#CCCN1CCCCC1)(c1ccccc1)c1ccccc1	-11	2	33*	0	-31
O=[N+]([O-])c1ccc(/C=N/NC(=S)Nc2ccc(Cl)cc2Cl)s1	-10	2	45*	-3	-7
